What was measured:
Assay in all cases: log2 ratio of Biotin-Ahx-Ub-VS probe labelling (fragment/DMSO); higher = less target engagement (more negative = stronger competition), active = hit call of the paper (q ≤ 0.05, log2 ratio ≤ -1)
Settings in all cases: compound concentration: 200 uM; treatment time: 3 h
USP9X = USP9X (UniProt Q93008)
How it was run: (§1)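 HEK293T lysate (495 µg per sample, in Tris/CHAPS/IGEPAL buffer with protease inhibitors) was exposed in triplicate for 3 h to fragment at 200 µM or to vehicle, then to Biotin-Ahx-Ub-VS at 0.5 µM final for 1 h. Labelled DUBs were enriched on NeutrAvidin, digested with LysC and trypsin, and analysed by diaPASEF LC-MS/MS. Spectronaut label-free quantities were normalised to the global median, and values are average log2 ratios of fragment over vehicle from an unpaired t-test. Only proteins with ≥2 unique peptides were used.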

UniProt O00487 = target: UniProt O00487
Sequence of UniProt O00487 (O00487 whole entry): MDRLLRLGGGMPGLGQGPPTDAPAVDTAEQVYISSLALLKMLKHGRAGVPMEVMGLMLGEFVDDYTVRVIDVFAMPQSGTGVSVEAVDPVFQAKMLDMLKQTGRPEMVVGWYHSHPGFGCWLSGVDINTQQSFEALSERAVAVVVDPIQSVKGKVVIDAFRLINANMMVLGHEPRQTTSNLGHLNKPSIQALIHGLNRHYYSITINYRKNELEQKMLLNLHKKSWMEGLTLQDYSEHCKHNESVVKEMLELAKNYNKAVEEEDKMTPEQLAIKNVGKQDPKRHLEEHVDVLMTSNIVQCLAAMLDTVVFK
How it was run: as §1

UniProt O00507 = target: UniProt O00507
Sequence of UniProt O00507 (O00507 whole entry): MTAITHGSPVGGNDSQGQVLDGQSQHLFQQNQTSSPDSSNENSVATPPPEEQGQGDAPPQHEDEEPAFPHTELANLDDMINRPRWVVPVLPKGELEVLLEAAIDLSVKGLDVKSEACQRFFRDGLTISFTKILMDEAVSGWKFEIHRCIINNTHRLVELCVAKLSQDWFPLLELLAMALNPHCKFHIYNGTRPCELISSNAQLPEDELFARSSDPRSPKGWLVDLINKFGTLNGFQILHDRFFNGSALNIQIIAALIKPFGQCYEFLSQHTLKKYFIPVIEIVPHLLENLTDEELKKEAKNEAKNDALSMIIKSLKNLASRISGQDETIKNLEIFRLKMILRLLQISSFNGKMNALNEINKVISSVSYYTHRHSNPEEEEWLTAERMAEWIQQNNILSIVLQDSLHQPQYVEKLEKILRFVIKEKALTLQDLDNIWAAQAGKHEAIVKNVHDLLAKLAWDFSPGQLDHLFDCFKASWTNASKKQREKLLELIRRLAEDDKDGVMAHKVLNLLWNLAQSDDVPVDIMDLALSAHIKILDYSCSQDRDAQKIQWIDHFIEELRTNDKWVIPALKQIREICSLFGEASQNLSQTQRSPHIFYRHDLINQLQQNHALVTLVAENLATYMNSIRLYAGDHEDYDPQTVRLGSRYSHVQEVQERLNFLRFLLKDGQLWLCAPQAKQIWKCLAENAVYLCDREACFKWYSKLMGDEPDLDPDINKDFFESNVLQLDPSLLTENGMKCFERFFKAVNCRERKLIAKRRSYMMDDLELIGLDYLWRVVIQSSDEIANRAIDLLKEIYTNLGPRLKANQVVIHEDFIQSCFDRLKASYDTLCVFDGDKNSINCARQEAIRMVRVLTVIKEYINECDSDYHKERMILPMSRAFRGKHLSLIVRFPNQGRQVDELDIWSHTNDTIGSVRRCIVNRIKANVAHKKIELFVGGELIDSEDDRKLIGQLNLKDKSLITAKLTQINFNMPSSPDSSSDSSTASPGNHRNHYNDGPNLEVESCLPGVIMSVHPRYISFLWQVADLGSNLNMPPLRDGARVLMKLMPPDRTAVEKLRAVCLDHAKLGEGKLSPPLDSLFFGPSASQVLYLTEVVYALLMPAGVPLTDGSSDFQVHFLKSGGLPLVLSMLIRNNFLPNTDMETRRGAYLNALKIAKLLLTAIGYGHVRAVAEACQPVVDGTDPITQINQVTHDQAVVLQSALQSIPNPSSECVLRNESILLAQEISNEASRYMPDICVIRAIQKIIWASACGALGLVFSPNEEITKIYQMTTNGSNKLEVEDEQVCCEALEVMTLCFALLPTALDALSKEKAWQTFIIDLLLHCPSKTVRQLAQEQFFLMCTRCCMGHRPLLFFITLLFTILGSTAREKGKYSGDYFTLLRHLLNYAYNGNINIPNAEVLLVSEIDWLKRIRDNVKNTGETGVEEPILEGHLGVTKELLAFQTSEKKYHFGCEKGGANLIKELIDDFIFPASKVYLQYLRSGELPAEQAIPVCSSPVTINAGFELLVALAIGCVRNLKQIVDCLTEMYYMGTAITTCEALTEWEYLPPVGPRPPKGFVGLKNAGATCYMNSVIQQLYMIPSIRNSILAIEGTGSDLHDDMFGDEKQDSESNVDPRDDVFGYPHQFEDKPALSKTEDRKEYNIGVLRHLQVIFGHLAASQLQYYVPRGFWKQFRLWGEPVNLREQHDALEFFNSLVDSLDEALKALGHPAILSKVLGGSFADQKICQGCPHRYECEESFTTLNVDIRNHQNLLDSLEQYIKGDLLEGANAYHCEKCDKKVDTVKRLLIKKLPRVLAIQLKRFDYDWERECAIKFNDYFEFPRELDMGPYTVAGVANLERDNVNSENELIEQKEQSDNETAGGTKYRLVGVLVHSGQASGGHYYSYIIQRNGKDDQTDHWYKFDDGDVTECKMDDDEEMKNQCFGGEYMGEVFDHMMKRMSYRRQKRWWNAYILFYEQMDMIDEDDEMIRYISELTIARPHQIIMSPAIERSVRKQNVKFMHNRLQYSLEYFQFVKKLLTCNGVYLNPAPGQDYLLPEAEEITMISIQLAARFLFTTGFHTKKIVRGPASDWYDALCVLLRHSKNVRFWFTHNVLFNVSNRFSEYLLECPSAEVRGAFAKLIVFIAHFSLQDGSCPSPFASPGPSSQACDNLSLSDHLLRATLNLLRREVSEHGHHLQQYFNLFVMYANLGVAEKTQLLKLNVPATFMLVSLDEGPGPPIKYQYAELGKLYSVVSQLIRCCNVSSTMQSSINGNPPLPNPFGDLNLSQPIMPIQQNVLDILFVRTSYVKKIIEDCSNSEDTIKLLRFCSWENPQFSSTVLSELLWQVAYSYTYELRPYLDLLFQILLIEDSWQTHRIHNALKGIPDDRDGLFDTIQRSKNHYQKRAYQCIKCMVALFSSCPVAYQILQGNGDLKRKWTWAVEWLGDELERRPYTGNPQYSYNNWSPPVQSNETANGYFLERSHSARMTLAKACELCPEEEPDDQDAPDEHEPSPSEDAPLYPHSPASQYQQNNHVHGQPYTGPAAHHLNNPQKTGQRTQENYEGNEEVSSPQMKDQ
How it was run: as §1

UniProt P51784 = target: UniProt P51784
Sequence of UniProt P51784 (P51784 whole entry): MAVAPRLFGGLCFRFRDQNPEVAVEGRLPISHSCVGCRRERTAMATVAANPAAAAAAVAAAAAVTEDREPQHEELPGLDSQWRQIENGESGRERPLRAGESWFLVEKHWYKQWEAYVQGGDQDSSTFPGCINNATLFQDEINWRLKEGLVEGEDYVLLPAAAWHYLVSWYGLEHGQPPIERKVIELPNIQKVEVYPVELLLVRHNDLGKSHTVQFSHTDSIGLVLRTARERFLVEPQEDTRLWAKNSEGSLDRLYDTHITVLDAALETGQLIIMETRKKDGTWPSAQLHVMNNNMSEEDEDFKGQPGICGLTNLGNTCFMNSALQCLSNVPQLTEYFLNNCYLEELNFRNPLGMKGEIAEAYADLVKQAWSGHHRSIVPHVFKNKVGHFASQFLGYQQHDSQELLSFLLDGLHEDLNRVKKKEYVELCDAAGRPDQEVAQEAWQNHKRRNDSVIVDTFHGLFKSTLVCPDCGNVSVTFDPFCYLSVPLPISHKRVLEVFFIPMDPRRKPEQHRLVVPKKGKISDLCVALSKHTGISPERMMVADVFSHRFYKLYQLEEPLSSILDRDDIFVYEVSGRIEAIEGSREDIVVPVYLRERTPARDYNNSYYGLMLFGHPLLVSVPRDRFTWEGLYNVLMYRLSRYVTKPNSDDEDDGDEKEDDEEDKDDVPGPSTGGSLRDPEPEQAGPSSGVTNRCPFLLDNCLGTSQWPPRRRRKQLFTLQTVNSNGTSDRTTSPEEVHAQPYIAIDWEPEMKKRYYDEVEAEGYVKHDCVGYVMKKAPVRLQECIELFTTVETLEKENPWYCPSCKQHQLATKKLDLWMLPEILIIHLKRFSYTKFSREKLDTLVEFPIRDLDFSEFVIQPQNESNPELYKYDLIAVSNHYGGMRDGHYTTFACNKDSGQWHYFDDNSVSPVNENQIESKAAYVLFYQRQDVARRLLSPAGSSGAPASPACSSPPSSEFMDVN
How it was run: as §1

UniProt Q5T2D3 = target: T1, UniProt Q5T2D3
T1 sequence (whole entry): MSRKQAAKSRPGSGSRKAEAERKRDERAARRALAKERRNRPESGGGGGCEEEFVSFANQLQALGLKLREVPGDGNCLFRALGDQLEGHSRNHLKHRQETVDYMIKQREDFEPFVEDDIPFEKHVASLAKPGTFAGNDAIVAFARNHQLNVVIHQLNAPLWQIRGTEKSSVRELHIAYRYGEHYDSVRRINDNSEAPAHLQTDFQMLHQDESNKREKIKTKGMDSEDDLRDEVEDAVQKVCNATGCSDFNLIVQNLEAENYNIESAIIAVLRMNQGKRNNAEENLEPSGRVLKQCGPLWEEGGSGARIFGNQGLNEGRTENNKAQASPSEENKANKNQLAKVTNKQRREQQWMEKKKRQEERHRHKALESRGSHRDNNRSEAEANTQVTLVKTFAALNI
How it was run: as §1

UniProt Q8TE49 = target: T2, UniProt Q8TE49
T2 sequence (whole entry): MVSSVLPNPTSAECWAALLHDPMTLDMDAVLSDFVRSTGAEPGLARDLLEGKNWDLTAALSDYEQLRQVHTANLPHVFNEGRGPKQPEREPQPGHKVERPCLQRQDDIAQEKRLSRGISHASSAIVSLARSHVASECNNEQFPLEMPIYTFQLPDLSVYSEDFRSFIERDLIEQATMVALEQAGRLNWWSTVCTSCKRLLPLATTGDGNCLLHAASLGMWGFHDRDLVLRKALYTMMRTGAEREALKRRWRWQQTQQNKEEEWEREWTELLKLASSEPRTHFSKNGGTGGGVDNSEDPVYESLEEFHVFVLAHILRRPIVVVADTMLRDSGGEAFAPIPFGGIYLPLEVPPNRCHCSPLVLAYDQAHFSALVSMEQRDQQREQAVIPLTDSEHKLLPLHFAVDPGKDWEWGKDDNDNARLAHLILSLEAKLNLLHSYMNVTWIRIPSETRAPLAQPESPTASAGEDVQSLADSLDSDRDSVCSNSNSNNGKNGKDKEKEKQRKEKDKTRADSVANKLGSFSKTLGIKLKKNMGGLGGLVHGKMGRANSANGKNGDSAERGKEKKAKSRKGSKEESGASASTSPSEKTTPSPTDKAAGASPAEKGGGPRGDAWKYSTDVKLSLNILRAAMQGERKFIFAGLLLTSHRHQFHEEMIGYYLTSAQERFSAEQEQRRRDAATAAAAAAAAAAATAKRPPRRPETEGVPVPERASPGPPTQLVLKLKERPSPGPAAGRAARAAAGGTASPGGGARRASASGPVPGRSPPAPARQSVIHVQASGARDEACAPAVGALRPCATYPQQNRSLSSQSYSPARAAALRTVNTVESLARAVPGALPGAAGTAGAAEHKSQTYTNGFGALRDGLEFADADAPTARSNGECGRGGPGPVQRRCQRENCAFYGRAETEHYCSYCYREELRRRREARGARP
How it was run: as §1

UniProt Q9P2H5 = target: T3, UniProt Q9P2H5
T3 sequence (whole entry): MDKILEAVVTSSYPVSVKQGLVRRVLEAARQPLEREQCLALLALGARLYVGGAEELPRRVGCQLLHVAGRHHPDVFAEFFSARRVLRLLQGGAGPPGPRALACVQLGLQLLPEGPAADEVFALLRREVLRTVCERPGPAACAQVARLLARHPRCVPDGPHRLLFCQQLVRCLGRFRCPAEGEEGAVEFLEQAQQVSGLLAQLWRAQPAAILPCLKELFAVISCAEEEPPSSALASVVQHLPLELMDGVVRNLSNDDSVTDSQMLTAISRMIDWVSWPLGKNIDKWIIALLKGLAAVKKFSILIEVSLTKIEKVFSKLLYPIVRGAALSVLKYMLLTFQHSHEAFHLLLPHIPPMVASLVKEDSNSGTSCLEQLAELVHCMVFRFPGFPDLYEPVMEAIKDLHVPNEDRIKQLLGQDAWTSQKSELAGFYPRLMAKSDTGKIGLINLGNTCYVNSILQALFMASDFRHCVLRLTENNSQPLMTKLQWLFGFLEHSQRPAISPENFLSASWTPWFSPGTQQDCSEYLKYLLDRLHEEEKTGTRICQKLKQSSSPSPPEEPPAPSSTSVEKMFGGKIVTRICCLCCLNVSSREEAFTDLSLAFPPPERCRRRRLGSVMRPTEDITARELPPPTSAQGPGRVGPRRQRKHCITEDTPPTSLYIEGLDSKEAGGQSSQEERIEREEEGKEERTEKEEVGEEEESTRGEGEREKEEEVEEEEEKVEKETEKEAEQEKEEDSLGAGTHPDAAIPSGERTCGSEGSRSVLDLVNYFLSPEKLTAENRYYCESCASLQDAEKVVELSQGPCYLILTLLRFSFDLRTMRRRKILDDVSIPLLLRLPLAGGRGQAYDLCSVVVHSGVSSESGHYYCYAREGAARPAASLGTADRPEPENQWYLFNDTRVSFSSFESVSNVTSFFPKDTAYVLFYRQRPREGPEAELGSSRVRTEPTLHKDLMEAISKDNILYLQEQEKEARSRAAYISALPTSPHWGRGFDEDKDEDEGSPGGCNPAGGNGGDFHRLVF
How it was run: as §1

UniProt Q9UGI0 = target: T4, UniProt Q9UGI0
T4 sequence (whole entry): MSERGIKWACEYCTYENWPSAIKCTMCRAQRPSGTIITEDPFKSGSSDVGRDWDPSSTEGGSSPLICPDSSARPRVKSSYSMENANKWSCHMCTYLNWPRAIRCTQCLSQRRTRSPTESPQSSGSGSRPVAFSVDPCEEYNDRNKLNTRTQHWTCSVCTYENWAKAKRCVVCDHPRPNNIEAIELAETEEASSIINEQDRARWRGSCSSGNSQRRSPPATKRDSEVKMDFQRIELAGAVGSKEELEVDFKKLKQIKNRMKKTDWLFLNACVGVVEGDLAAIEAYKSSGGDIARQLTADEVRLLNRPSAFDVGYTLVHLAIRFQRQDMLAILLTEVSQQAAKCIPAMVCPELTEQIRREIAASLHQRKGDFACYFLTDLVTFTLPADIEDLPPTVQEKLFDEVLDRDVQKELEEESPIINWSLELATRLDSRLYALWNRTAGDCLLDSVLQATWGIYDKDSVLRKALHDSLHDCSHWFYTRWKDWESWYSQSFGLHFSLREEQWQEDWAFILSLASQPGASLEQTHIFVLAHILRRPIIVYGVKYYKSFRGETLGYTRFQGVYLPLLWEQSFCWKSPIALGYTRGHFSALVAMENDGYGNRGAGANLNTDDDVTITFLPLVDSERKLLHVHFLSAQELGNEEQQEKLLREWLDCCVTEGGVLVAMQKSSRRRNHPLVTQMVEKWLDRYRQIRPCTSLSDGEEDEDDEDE
How it was run: as §1

YOD1 = target: T5, YOD1 (UniProt Q5VVQ6)
T5 sequence (whole entry): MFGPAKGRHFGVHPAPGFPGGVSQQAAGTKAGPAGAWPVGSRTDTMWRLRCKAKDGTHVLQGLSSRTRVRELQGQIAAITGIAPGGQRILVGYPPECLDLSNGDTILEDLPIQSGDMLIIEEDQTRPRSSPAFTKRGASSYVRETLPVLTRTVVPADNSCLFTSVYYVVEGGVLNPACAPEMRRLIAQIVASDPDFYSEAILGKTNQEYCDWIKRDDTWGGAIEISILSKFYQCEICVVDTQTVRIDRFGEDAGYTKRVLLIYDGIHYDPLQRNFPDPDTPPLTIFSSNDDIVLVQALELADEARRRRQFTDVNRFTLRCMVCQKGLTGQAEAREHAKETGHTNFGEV
How it was run: as §1

Measured: log2 ratio of Biotin-Ahx-Ub-VS probe labelling

CN(Cc1nc2ccccc2[nH]1)C(=O)CCl.Cl
inactive: USP9X -0.057 | UniProt O00487 -0.00224 | UniProt O00507 -0.702 | UniProt P51784 0.00766 | UniProt Q5T2D3 -0.19 | UniProt Q8TE49 -0.268 | UniProt Q9P2H5 0.121 | UniProt Q9UGI0 -0.937 | YOD1 0.0427
